Among the data in PubChem BioAssay (NCATS) are viability, Potency and viability (% of control) values, retold here.

Results filed as inconclusive are left out. Values without a mark were called inactive. Calls of active or inactive are those of the source. The call rests on the fitted dose curve; in most records, active means well fitted curve in the direction sought with a large enough effect; inconclusive means small, poorly fitted or top-dose-only effect, or another doubt; inactive means no such curve, though single readings can be large; an effect the other way counts as inactive or inconclusive.

The nature of assay [1]: BET inhibitor-based combinations targeting novel dependencies in MECOM-rearranged (r) AML: SET-2 cell line (AID 2202231). Further: nearly all actives have a fitted effect of over 35% in size.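 On viability: plate controls were DMSO treated cells for no effect and wells without cells for full effect.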 To be noted: SET-2 AML cells viability, CellTiter-Glo luminescence, 48 h; viability: active compounds read low, concentration not given here. A digest of the protocol: (§1)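 Luminescent ATP readout (CellTiter-Glo) after 48 hr drug exposure gives viability. Curves span 11 concentrations and are normalized to DMSO and empty wells. Activity is reported as area under the curve and its Z-transform within each cell line.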
A general note: In ATP-based viability assays light output follows the ATP content of the culture.

Assay [2] can be described thus: BET inhibitor-based combinations targeting novel dependencies in MECOM-rearranged (r) AML: HNT-34 cell line (AID 2202234). Further: nearly all actives have a fitted effect of over 35% in size.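 On viability (% of control): plate controls were vehicle wells for no effect and cell-free wells for full effect.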 The gist of the method:
(§2)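 Luminescent ATP readout (CellTiter-Glo, 15 min at room temperature) after 48 hr drug exposure gave viability. Dose-response curves, normalized to DMSO and empty-well controls, were summarized as area under the curve and its mean-centred Z-score.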

Assay [3] in a line: BET inhibitor-based combinations targeting novel dependencies in MECOM-rearranged (r) AML: UCSD-AML1 cell line (AID 2202235). Further: nearly all actives have a fitted effect of over 40% in size.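 On viability (% of control): series mostly up to about 46 µM; plate controls were DMSO vehicle wells for no effect and blank wells for full effect.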 A digest of the protocol: as §2
The nature of assay [4]: BET inhibitor-based combinations targeting novel dependencies in MECOM-rearranged (r) AML: AML-191 cell line (AID 2202236; further: nearly all actives have a fitted effect of over 35% in size;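 on viability (% of control): plate controls were vehicle wells for no effect and wells without cells for full effect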). The gist of the method:
as §1

Assay [5] in a line: BET inhibitor-based combinations targeting novel dependencies in MECOM-rearranged (r) AML: MV-4-11 cell line (AID 2202233). Further: nearly all actives have a fitted effect of over 45% in size. A digest of the protocol:
as §2

Assay [6] in a line: BET inhibitor-based combinations targeting novel dependencies in MECOM-rearranged (r) AML: AML-194 cell line (AID 2202237; further: nearly all actives have a fitted effect of over 40% in size;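 on viability (% of control): plate controls were vehicle wells for no effect and wells without cells for full effect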). The gist of the method:
as §1
Potency means the concentration at half of the fitted maximal effect.

In the case of `NS(=O)(=O)c1ccc(Cc2c(-c3cccc(-c4ccccc4)c3)nn(-c3nc(C(=O)O)cs3)c2CC2CC2)cc1`, in assay [1], the viability is 106%. Moreover, the Potency entry in assay [2] and in assay [3] was “inactive” in each case. For the same compound, the Potency in assay [4] was 7.42 µM (active).

Consider `Cc1cc(-c2ccc(CC(=O)Nc3ccc(-c4cccnc4)cc3)cc2)ccn1`, for which the Potency in assay [1] was 16.6 µM (active); in assay [5], 13.2 µM (active); in assay [4], 9.34 µM (active).

Consider `Cc1cc(O)c(-c2ccc([C@@H](C)CN)cc2)c2c1[nH]c(=O)c1sccc12`, for which the Potency in assay [1] is 0.372 µM (active); in assay [2] it was 0.0417 µM (active); in assay [4], 0.0833 µM (active).

For `O=C(N[C@@H](c1ccccc1)[C@@H]1CCCCN1)c1cccc(C(F)(F)F)c1Cl`, the values for the Potency in assay [1] and in assay [2] were 1.18 µM (active) and 18.6 µM (active), respectively.

On to `CNC(=O)Cn1cc(-c2ccc3c(c2)C(F)CC32NC(=O)N(CC(=O)N(Cc3ccc(F)cc3)C(C)C(F)(F)F)C2=O)cn1` (stereo unspecified), for which the Potency in assay [1] is 3.72 µM (active); in assay [2], 0.0833 µM (active); in assay [3], 0.148 µM (active).

Regarding `CC(=O)O/N=C1/C(c2c(O)[nH]c3cc(Br)ccc23)=Nc2ccccc21`, the results for the Potency in assay [1], in assay [2] and in assay [4] were 14.8 µM (active), 2.95 µM (active) and 18.6 µM (active), respectively.

On to `CCOC(=O)c1ccc(C#Cc2ccc3c(c2)C(C)(C)CCS3)nc1`, for which, in assay [1], the viability is 106%. In addition, the Potency in assay [5] is 0.662 µM (active); in assay [4], 8.33 µM (active). Moreover, in assay [6], the Potency entry was “inactive”.

For the compound `O=C1OC(COc2ccccc2[N+](=O)[O-])CC1Cc1ccccc1` (stereo unspecified), the viability in assay [1] is 112%. The Potency entry in assay [2], in assay [3] and in assay [4] was “inactive” in each case.

Regarding `c1ccc(CNCc2ccc(CN3CCCNCCNCCCNCC3)cc2)nc1`, in assay [1], the viability was 110%. For the same compound, the Potency result in assay [2], in assay [3], in assay [4] and in assay [6] was “inactive” throughout.

In the case of `COc1cc(C)c(/C=C/C(C)=C/C=C/C(C)=C/C(=O)O)c(C)c1C`, the viability in assay [1] is 101%. Also, the Potency in assay [5] is 5.9 µM (active). Moreover, the Potency result in assay [3] and in assay [6] was “inactive” throughout.

In the case of `Cc1noc(C)c1-c1ccc(-c2cc(C(N)=O)c(NC(N)=O)s2)c(O[C@H]2CCNC2)c1`, in assay [1], the viability was 123%. The Potency result in assay [2], in assay [3], in assay [4] and in assay [6] was “inactive” each time.

Turning to `Cc1ccc(-c2ncn(-c3ccc(Nc4nccc(-c5cccc(N6CCOCC6)c5)n4)cc3)n2)cn1`, the Potency was 3.72 µM (active) in assay [1], 2.35 µM (active) in assay [5], 2.35 µM (active) in assay [4] and 2.95 µM (active) in assay [6].

On to `C=C1CCC[C@]2(C)C=C3OC(=O)C(C)=C3C[C@@H]12`, for which, in assay [1], the viability is 112%. The Potency result in assay [2], in assay [3], in assay [4] and in assay [6] was “inactive” throughout.

Take `Clc1cccc(C(c2ccc3nc[nH]c3c2)n2ccnc2)c1` (stereo unspecified): the viability in assay [1] was 113%. The Potency result in assay [2], in assay [3], in assay [4] and in assay [6] was “inactive” each time.

For the compound `O=C1S/C(=C\c2ccc(OCc3cccc(B(O)O)c3)cc2)C(=O)N1Cc1ccc(F)cc1`, the viability in assay [1] is 87.6%. Moreover, the Potency in assay [5] and in assay [4] was 18.6 µM (active) in each case. Moreover, in assay [6], the Potency result was “inactive”.

For `CC[C@H](CO)Nc1nc(NCc2ccccc2)c2ncn(C(C)C)c2n1`, the figures for the Potency in assay [1], in assay [5] and in assay [4] were 26.3 µM (active), 20.9 µM (active) and 23.5 µM (active), respectively.

As for `C=CCc1cccc(/C=N/NC(=O)CN2CCN(Cc3ccccc3)CC2)c1O`, the Potency was 20.9 µM (active) in assay [1], 16.6 µM (active) in assay [5], 8.33 µM (active) in assay [4] and 14.8 µM (active) in assay [6].

Take `COc1cc(OC)c(NC(=O)Nc2cc(C)on2)cc1Cl`: in assay [1], the viability was 115%. Further, the Potency entry in assay [2], in assay [3] and in assay [4] was “inactive” in each case.

For `CN(C)C[C@@H]1CCn2cc(c3ccccc32)C2=C(C(=O)NC2=O)c2cn(c3ccccc23)CCO1`, the Potency in assay [1] is 8.33 µM (active); in assay [5], 0.417 µM (active); in assay [4], 7.42 µM (active); in assay [6], 5.9 µM (active).

In the case of `C[C@H]1CN(C2COC2)CCN1c1ccc(Nc2cc(-c3ccnc(N4CCn5c(cc6c5CC(C)(C)C6)C4=O)c3CO)cn(C)c2=O)nc1`, the viability in assay [1] is 121%. In addition, the Potency in assay [5] is 14.8 µM (active). For the same compound, the Potency entry in assay [3] and in assay [6] was “inactive” in each case.

As for `CCn1c(=O)c(-c2ccc(-c3cncc(C)n3)cc2Cl)cc2cnc(NCCC3CCN(C)CC3)nc21`, the viability in assay [1] is 93.7%. Further, in assay [5], the Potency is 1.18 µM (active). Also, the values for the viability (% of control) in assay [3] and in assay [6] were 99.8% [at 5.12 µM] and 89.1% [at 5.12 µM], respectively.

Take `CS[C@H]1SC[C@@H]2C(=O)N(C)[C@H](C(C)C)C(=O)OC[C@H](NC(=O)c3cnc4ccccc4n3)C(=O)N[C@H](C)C(=O)N(C)[C@H]1C(=O)N(C)[C@H](C(C)C)C(=O)OC[C@H](NC(=O)c1cnc3ccccc3n1)C(=O)N[C@H](C)C(=O)N2C`: the Potency in assay [1] is 0.0148 µM (active); in assay [2], 0.0066 µM (active); in assay [3], 0.0053 µM (active); in assay [6] it was 0.0132 µM (active).

For `CS(=O)(=O)c1ccc([C@@H](CC2CCCC2)C(=O)Nc2nccs2)cc1`, the viability in assay [1] is 79.4%. The Potency entry in assay [2], in assay [3] and in assay [4] was “inactive” each time.

`CN(C(=O)CNC(=O)/C=C/c1cccc(Cl)c1)C1CCS(=O)(=O)CC1`: in assay [1], the Potency is 0.662 µM (active). For the same compound, the Potency entry in assay [2] and in assay [3] was “inactive” each time.

On to `CC(/C=C/[C@@H]1C[C@]1(C)c1ccc2c(c1)C(C)(C)CCC2(C)C)=C\C(=O)O`, for which, in assay [1], the viability was 110%. Moreover, the Potency in assay [2] is 18.6 µM (active).

With `Nc1cc(C(F)(F)F)c(-c2nc(N3CCOCC3)nc(N3CCOCC3)n2)cn1`, the Potency in assay [1] is 9.34 µM (active); in assay [2], 2.63 µM (active); in assay [3], 0.934 µM (active); in assay [4] it was 2.63 µM (active); in assay [6], 2.35 µM (active).

As to `C=CC(=O)N[C@H]1CN(c2nc(Nc3cn(C)nc3OC)c3ncn(C)c3n2)C[C@@H]1F`, the viability in assay [1] is 87.8%. Further, the Potency entry in assay [2] was “inactive”.

Take `CN(C)c1ccccc1CN1CCCN(Cc2ccccc2N(C)C)C1c1ccncc1`: in assay [1], the viability was 99.7%. For the same compound, the Potency entry in assay [2], in assay [3], in assay [4] and in assay [6] was “inactive” in each case.

For orientation: viability means a read-out of living cells in per cent, often relative to untreated cells.
